Assay results published in ChEMBL document CHEMBL1157539, “Thousands of chemical starting points for antimalarial lead identification” (Nature, 2010).

What was measured:
Assay type in all cases: functional
Plasmodium falciparum [1] = test: GSK_TCMDC: Inhibition of Plasmodium falciparum 3D7 in whole red blood cells, using parasite LDH activity as an index of growth. Test compounds present at 2uM
Plasmodium falciparum [2] = test: GSK_TCMDC: Inhibition of Plasmodium falciparum Dd2 in whole red blood cells, using parasite LDH activity as an index of growth. Test compounds present at 2uM
HepG2 = test: GSK_TCMDC: Percent inhibition of human HepG2 cell line. Test compounds present at 10uM.

| SMILES | Inhibition (Plasmodium falciparum [1]) [%] | Inhibition (Plasmodium falciparum [2]) [%] | Inhibition (HepG2) [%] |
| --- | --- | --- | --- |
| Cc1ccc(-c2nc(NC(=O)Nc3ccc(C(F)(F)F)cc3)sc2C)cc1Cl | 99 | 86 | 29 |
| COc1ccc2ncc(F)c(CCN3CCC(CNC(=O)C(=O)c4c[nH]c5ccccc45)CC3)c2n1 | 100 | 99 | 48 |
| CCS[C@@H]1O[C@H](COC(=O)c2ccccc2)[C@H](OC(=O)c2ccccc2)[C@H](OC(=O)c2ccccc2)[C@H]1OC(=O)c1ccccc1 | 98 | 52 | 4 |
| Cc1noc(C)c1CN1CCCN(c2ccc3c(c2)CCN(Cc2ccc(-c4ncc[nH]4)cc2)CC3)CC1 | 98 | 39 | 1 |
| COc1ccc(CCNC(C)Cc2ccc(C(=O)Nc3ccc(CC(C)NCCc4cccc(Cl)c4)cc3)cc2)cc1 (configuration not stated) | 100 | 89 | 99 |
| CN(C)C(=S)N/N=C1/C(=O)Nc2ccc(OC(F)(F)F)cc21 | 93 | 52 | 36 |
| COc1ccc2nccc([C@@H](O)CN3CCC(NCc4cc5oc(=O)[nH]c5cc4Cl)CC3)c2c1.O=C(O)C(=O)O | 100 | 91 | 1 |
| COc1ccc(-c2ccc(NC(=O)c3cccc(Cl)c3)c(F)c2)cc1CNC(C)C.O=C(O)C(F)(F)F | 93 | 14 | 19 |
| O=C1Nc2cccc3c2C1(CCCCN1CCC(c2c[nH]c4cc(C(F)(F)F)ccc24)CC1)CCC3 (configuration not stated) | 99 | 79 | 99 |
| Br.CC1(C)NC(N)=NC(=N)N1OCCCc1c(Cl)cccc1Cl | 95 | 97 | 71 |
| CCCN1CCN(CCCCNc2c3ccccc3nc3ccccc23)CC1.Cl | 100 | 0 | 34 |
| O=C(Nc1ccc(C(=O)N2CCN(CCN3CCN(c4cccc(C(F)(F)F)c4)CC3)CC2)cc1)c1ccc(C(F)(F)F)cc1 | 95 | 28 | 39 |
| Oc1cc(-c2cccc(C(F)(F)F)c2)nc(Nc2ccc(Cl)c(Cl)c2)n1 | 97 | 97 | 57 |
| O=C(N[C@H]1CCN(Cc2ccc(OCCCN3CCCCC3)cc2)C1)c1ccc2ccccc2c1 | 97 | 32 | 8 |
| Cc1cc(C=C2SC(=Nc3ccccc3)N(C3CCCC3)C2=O)c(C)n1-c1ccc(Cl)cc1 | 100 | 70 | 0 |
| CCc1cccc(NC(=O)/C=C/c2ccc3c(c2)CN(C)CC3)c1 | 94 | 91 | 8 |
| C[C@H]1CN(Cc2cccc(-c3cc(CNC(=O)c4cccc(CC5CCN(C)CC5)c4)ccc3F)c2)CCN1C | 100 | 99 | 42 |
| O=C(NC1CCN(Cc2ccccc2)CC1)c1cc(C(=O)NC2CCN(Cc3ccccc3)CC2)cc(C(=O)NC2CCN(Cc3ccccc3)CC2)c1 | 100 | 100 | 13 |
| Cc1cccc2nc(-c3cccc(-c4cccc(NC(=O)CN5CCN(C)CC5)c4)c3)[nH]c12 | 100 | 99 | 76 |
| Cn1c(=O)c2nc(-c3ccc(Cl)cc3)nnc2n(CCCC#N)c1=O | 99 | 98 | 6 |

| SMILES | Inhibition (Plasmodium falciparum [1]) [%] | Inhibition (Plasmodium falciparum [2]) [%] | Inhibition (HepG2) [%] |
| --- | --- | --- | --- |
| Cc1noc(C)c1-c1cccc(CNCc2cccc(-c3cccc(-c4nc5ccccc5[nH]4)c3)c2)c1.O=C(O)C(F)(F)F | 100 | 54 | 22 |
| CCOc1cc(C(=O)N[C@@H](Cc2ccccc2)[C@H](O)CNCc2cc(OC)cc(OC)c2)cc(N2CCCC2=O)c1.Cl | 94 | 63 | 0 |
| CCCCCCCN1CC[C@@H](CCCc2ccnc3ccc(OC)cc23)[C@@H](CCN)C1.O=C(O)C(=O)O | 100 | 11 | 50 |
| COc1cc([N+](=O)[O-])ccc1NC(=O)c1cc(Cl)ccc1O | 87 | 100 | 92 |
| CCOC(=O)C(=CNc1ccc(Cc2cnc(N)nc2N)cc1CC)C(=O)OCC | 87 | 7 | 47 |
| COc1ccc(N2CCN(CCCC/C=C/c3ccc(NC(=O)c4cc(Cl)cc(Cl)c4)cc3)CC2)c(OC)c1 | 99 | 39 | 20 |
| COc1ccc2ncc(F)c([C@H](O)CN3CCC(NCc4ccc5c(c4)NC(=O)CO5)CC3)c2c1.Cl | 100 | 100 | 16 |
| CCn1c(-c2nonc2N)nc2c(-c3cccc(NC(=O)NC45CC6CC(CC(C6)C4)C5)c3)ncc(OCCCN)c21.O=C(O)C(F)(F)F | 94 | 63 | 100 |
| Br.c1cc(Nc2nc(-c3ccc(-c4csc(Nc5ccncc5)n4)cc3)cs2)ccn1 | 100 | 99 | 91 |
| O=C(O)C1Cc2c([nH]c3ccccc23)C(c2ccc(Cl)cc2Cl)N1 (configuration not stated) | 91 | 100 | 7 |
| COc1ccc2c(N/N=C/c3ccccc3[N+](=O)[O-])cc(C)nc2c1 | 100 | 100 | 14 |
| Cc1cccc2nc(-c3ccc(-c4ccc(CNCc5cccc(N)c5)cc4)cc3)[nH]c12.O=C(O)C(F)(F)F | 100 | 84 | 12 |
| COc1ccc2nc(C)cc(Nc3ccc(Oc4ccc5ccccc5c4)c(Cl)c3)c2c1 | 100 | 99 | 40 |
| CCCCC(CC)NC(=O)[C@H]1CNCCN1C(=O)CCCc1ccccc1.O=C(O)C(F)(F)F (some centres not stated) | 94 | 0 | 5 |
| COc1ccc(C(=O)C2CCN(CCCCNC(=O)c3ccc(NC(=O)c4cc(Cl)cc(Cl)c4)cc3)CC2)cc1 | 100 | 84 | 35 |
| Cc1cc(N[C@@H](CC(C)C)C(=O)NCCc2ccccc2)nc(NCc2ccccc2C)n1.O=C(O)C(F)(F)F | 93 | 74 | 17 |
| Cc1ccc(NS(=O)(=O)c2ccc(-c3ccccc3)cc2)c(Cn2cnc(N3CCCNCC3)cc2=O)c1.O=C(O)C(F)(F)F | 87 | 33 | 10 |
| Nc1nc2c(c(=O)[nH]1)CN(S(=O)(=O)c1ccc(C(=O)N[C@@H](CCC(=O)O)C(=O)O)cc1)CC2 | 95 | 96 | 49 |
| CCC(C)CN1CCN(c2ccc(NC(=O)c3cccs3)cc2)C(C)C1.O=C(O)C(F)(F)F (configuration not stated) | 95 | 95 | 0 |
| Clc1ccc(-c2cc(-c3csc(Nc4ccncc4)n3)on2)cc1 | 100 | 99 | 1 |

| SMILES | Inhibition (Plasmodium falciparum [1]) [%] | Inhibition (Plasmodium falciparum [2]) [%] | Inhibition (HepG2) [%] |
| --- | --- | --- | --- |
| COc1ccc2nccc(N3CCC(CCNCc4ccc5c(n4)NC(=O)CS5)CC3)c2n1.Cl | 100 | 75 | 32 |
| Cn1cc(CCNc2ccnc(N3CCC(c4ncc[nH]4)CC3)n2)c2ccccc21 | 92 | 5 | 12 |
| COCCCNc1sc(S(=O)(=O)c2ccccc2)nc1S(=O)(=O)c1ccc(C)cc1 | 84 | 44 | 7 |
| O=C(Nc1ccc(Br)c(C(F)(F)F)c1)c1cccc([N+](=O)[O-])c1 | 94 | 3 | 24 |
| CC1CN(Cc2cccc(F)c2)CCN1c1ccc(NC(=O)c2cccs2)cc1.O=C(O)C(F)(F)F (configuration not stated) | 96 | 96 | 0 |
| CCc1cn(CCc2ccccc2)c2ccc(C(=O)N[C@@H](Cc3ccccc3)[C@H](O)CNC(C)(C)CCCC(C)C)cc12.O=CO | 98 | 99 | 66 |
| c1ccc(Oc2ccc(Nc3ccnc(Nc4cccc(CNCCCN5CCOCC5)c4)n3)cc2)cc1 | 100 | 50 | 0 |
| CS(=O)(=O)c1ccc(CNCc2ccc(-c3cccc(-c4nc5cc(F)ccc5[nH]4)c3)cc2)cc1.O=C(O)C(F)(F)F | 100 | 74 | 33 |
| COc1cc2nc(NCCC(C)C)n3nc(-c4ccccc4)nc3c2cc1OC | 94 | 97 | 0 |
| O=C(Nc1cccc(CN2CCCN(Cc3ccc(O)cc3)CC2)c1)c1ccc(Br)cc1.O=C(O)C(F)(F)F | 94 | 54 | 19 |
| Cc1cc(N)nc2ccc(-c3ccc(CCN)cc3)cc12 | 100 | 48 | 31 |
| O=C(Nc1cccc(OC2CCN(Cc3ccccc3)CC2)c1)c1ccc(Cl)c(Cl)c1.O=C(O)C(F)(F)F | 100 | 45 | 16 |
| Cc1cc(N[C@@H](CC(C)C)C(=O)NCCc2ccccc2)nc(Nc2ccccc2)n1.O=C(O)C(F)(F)F | 100 | 38 | 1 |
| CCc1cn2c3c(cc(C(=O)N[C@@H](Cc4cccc(Cl)c4)[C@H](O)CNC4CCCCC4)cc13)N(C)S(=O)(=O)CC2.O=CO | 97 | 98 | 12 |
| Cc1ccc(Cl)cc1NC(=O)c1c(-c2ccccc2Cl)noc1C | 88 | 37 | 9 |
| CC(C)CCNC(=N)c1ccc(OCCCCCOc2ccc(C(=N)NCCC(C)C)cc2)cc1.Cl | 98 | 94 | 5 |
| Cc1cccc2nc(-c3ccc(-c4cccc(NC(=O)Nc5ccsc5)c4)s3)[nH]c12 | 100 | 29 | 30 |
| FC(F)(F)c1ccc2[nH]c(-c3ccc(-c4cccc(CNCCc5ccncc5)c4)s3)nc2c1.O=C(O)C(F)(F)F | 100 | 95 | 20 |
| CCCC1CCNC(C(O)c2ccnc3ccc(OC)cc23)C1.Cl (configuration not stated) | 98 | 78 | 0 |
